The structures appear in SMILES notation.

This assay is described as follows: small molecules boosting NK-mediated OVCAR3 lysis – imaging, primary NK cells, calcein-AM imaging, primary screen (AID 1508625).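 Further: compound given to NK cells 16 h before adding targets at 1.5 to 1 ratio.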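 On z-score: more negative robust z means stronger NK killing of tumor cells.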 The following applies: OVCAR3 lysis by primary NK cells, at 5 µM; z-score: measured here: robust Z-score, single-point normalisation.

`CCN(CC)CCCn1c(=S)[nH]c2cc(C(=O)OC)ccc2c1=O`: the corrected activity, negative = more killing was -3.76% and the z-score was -0.997.

As to `CC(C)NC(=O)CC(=O)NN=C1CCCC1`, the corrected activity, negative = more killing is -6.06% and the z-score is -2.58.

Take `COc1ccc(C=c2sc3nc4cc(C)c(C)cc4n3c2=O)cc1Br`: the corrected activity, negative = more killing is -0.475% and the z-score is -0.246.

Turning to `CCOc1ccc(S(=O)(=O)NC(C)C)c2cccnc12`, the corrected activity, negative = more killing is -3.65% and the z-score was -1.16.

Take `Cc1ccccc1OCC(=O)Nc1c[nH]c(=O)[nH]c1=O`: the corrected activity, negative = more killing was -0.837% and the z-score was -0.363.

As to `Cc1ccc(C=C(NC(=O)c2ccc(C)cc2)c2nc3ccccc3[nH]2)cc1`, the corrected activity, negative = more killing is -1.41% and the z-score was -0.73.

Take `CN(Cc1ccccc1)Cc1c(O)ccc2c(=O)c(Oc3ccccc3Br)c(C(F)(F)F)oc12`: the corrected activity, negative = more killing was 2.2% and the z-score was 0.682.

For `CC1CCC2C(=O)N(c3ccc(N4CC5(C)CC4CC(C)(C)C5)c([N+](=O)[O-])c3)C(=O)C2C1` (centres undefined), the corrected activity, negative = more killing was -1.82% and the z-score is -0.661.

As to `CC(=O)Nc1ccc(NC(=O)CC2OCC3CCCCN3C2=O)cc1` (centres undefined), the corrected activity, negative = more killing is -5.1% and the z-score was -1.95.

For `COc1ccc(CN2c3cccc[n+]3CC2(O)c2ccc(Cl)cc2)cc1` (centres undefined), the corrected activity, negative = more killing is 0.199% and the z-score was 0.0419.

With `N#Cc1ccccc1NC(=O)CSc1nnc(N)s1`, the corrected activity, negative = more killing was 2.04% and the z-score was 0.632.

`COc1ccccc1Cn1c(=S)[nH]c2cc(Cl)ccc2c1=O`: the corrected activity, negative = more killing was -3.97% and the z-score is -1.05.

On to `O=C(CCCn1c(=S)[nH]c2cc3c(cc2c1=O)OCO3)NCCCN1CCOCC1`, for which the corrected activity, negative = more killing was -7.74% and the z-score is -2.05.

With `Cc1cc(-n2c(N)c(C(N)=O)sc2=S)ccc1Cl`, the corrected activity, negative = more killing is -4.14% and the z-score was -1.1.

Turning to `O=[N+]([O-])c1ccc2[nH]c3c(c2c1)CCCC3NC1Cc2ccccc2C1` (centres undefined), the corrected activity, negative = more killing is 0.0593% and the z-score was 0.0259.

In the case of `Brc1ccc(SCCc2nc3ccccc3o2)cc1`, the corrected activity, negative = more killing is -4.19% and the z-score was -1.56.

For `Cc1cc2nc3sc(=Cc4ccc(Cl)cc4Cl)c(=O)n3c2cc1C`, the corrected activity, negative = more killing was -1.46% and the z-score was -0.755.

For the molecule `O=C(Nc1cccc2ccccc12)ON=Cc1ccc(F)cc1`, the corrected activity, negative = more killing was -4.41% and the z-score was -1.4.

`C=CCn1c(=S)[nH]c2cc(C(=O)Nc3cccc(C(F)(F)F)c3)ccc2c1=O`: the corrected activity, negative = more killing is -6.01% and the z-score is -1.91.

Consider `COc1ccc(NC(=O)c2sc3cc([N+](=O)[O-])ccc3c2Cl)c(OC)c1`, for which the corrected activity, negative = more killing was -2.66% and the z-score was -0.942.

For the molecule `Clc1ccccc1[C@@H]1Nc2ccccc2[C@@H]2C=CC[C@@H]21`, the corrected activity, negative = more killing is -1.75% and the z-score was -0.523.

For `Cc1ccc(-c2noc(-c3ccccc3F)n2)cc1`, the corrected activity, negative = more killing is -2.22% and the z-score was -0.911.

With `O=C(Nc1cc2c(cc1C(=O)c1ccc(Br)cc1)OCCO2)c1ccc(Cl)cc1`, the corrected activity, negative = more killing is -4.2% and the z-score was -1.3.

Take `O=c1cc(-c2ccc([N+](=O)[O-])cc2)nc2c(-c3ccc(Cl)cc3)c(Cc3ccccc3)[nH]n12`: the corrected activity, negative = more killing is -1.76% and the z-score was -0.911.

Consider `CCOC(=O)c1ccc(CN(Cc2ccc(F)cc2)S(=O)(=O)c2cccc(Cl)c2)cc1`, for which the corrected activity, negative = more killing was -6.34% and the z-score is -1.71.

On to `COc1ccc(OC)c(NC(=O)c2cc3c(=O)n4ccccc4nc3s2)c1`, for which the corrected activity, negative = more killing is -6.86% and the z-score is -1.95.

As for `COc1ccc(C(=O)N2N=C(C(C)C)CC2(O)C(F)(F)F)cc1OC` (centres undefined), the corrected activity, negative = more killing was -4.89% and the z-score is -1.46.

Turning to `COCCCNCCOc1c(Cl)cc(C)cc1Br`, the corrected activity, negative = more killing is -4.25% and the z-score was -1.58.

`O=C(O)c1ccc(S(=O)(=O)c2ccc3c(c2)C(=O)N(CC2CCCO2)C3=O)cc1` (centres undefined): the corrected activity, negative = more killing was 0.388% and the z-score is 0.146.

As to `Cc1cc(C)c(S(=O)(=O)NCc2ccc(C(=O)NCCc3ccc(Cl)cc3)cc2)c(C)c1`, the corrected activity, negative = more killing was -5.64% and the z-score was -1.38.

With `Cc1ccc(C(=O)Nc2cccc3c2C(=O)c2ccccc2C3=O)o1`, the corrected activity, negative = more killing is -2.82% and the z-score is -1.16.

On to `CCOc1ccc(-c2cc(=O)c3ccccc3o2)cc1`, for which the corrected activity, negative = more killing was -6.12% and the z-score was -2.28.

For the molecule `Cc1ccc(C(=O)NC(=Cc2cccnc2)C(=O)Nc2ccc(I)cc2)cc1`, the corrected activity, negative = more killing is -0.444% and the z-score was -0.23.

With `CC1=C(C(=O)OCCc2ccccc2)C(c2coc3ccc(C)cc3c2=O)C2=C(CC(c3cccs3)CC2=O)N1` (centres undefined), the corrected activity, negative = more killing was 0.37% and the z-score is 0.141.

On to `CCOC(=O)c1c(N)sc(C(=O)Nc2cc(C)ccc2C)c1C`, for which the corrected activity, negative = more killing was -5.05% and the z-score was -1.57.

Regarding `Cc1cc(C)n(C(=O)c2nn(C)cc2I)n1`, the corrected activity, negative = more killing is -2.43% and the z-score is -0.913.

Consider `N=C1NC(=O)C(=Cc2ccc(F)cc2)S1`, for which the corrected activity, negative = more killing was -5.91% and the z-score is -2.51.

With `CCOc1ccccc1C(=O)N1CCN(c2ccccc2OCC)CC1`, the corrected activity, negative = more killing is -2.5% and the z-score was -1.03.

In the case of `COc1ccccc1C(=O)N1CCN(S(=O)(=O)c2ccc(C)cc2)CC1`, the corrected activity, negative = more killing was -3.03% and the z-score was -1.35.

With `c1ccc2nn(C34CC5CC(CC(C5)C3)C4)nc2c1`, the corrected activity, negative = more killing is -1.32% and the z-score is -0.685.

With `Cc1ccc([N+](=O)[O-])cc1NS(=O)(=O)c1ccc(Cl)cc1`, the corrected activity, negative = more killing is 4.17% and the z-score is 1.33.

For `Brc1ccc(-c2noc(CSc3ccccc3)n2)cc1`, the corrected activity, negative = more killing was -0.336% and the z-score is -0.187.

For the molecule `COc1cc(NC(=O)c2cccs2)ccc1NC(=O)c1ccccc1Cl`, the corrected activity, negative = more killing is -4.46% and the z-score is -2.48.

On to `CCc1ccc(N2C(=O)CSC2c2ccc(Br)cc2)cc1` (centres undefined), for which the corrected activity, negative = more killing is -3.8% and the z-score is -1.62.

In the case of `Cc1c(NC(=O)CCCCCN2C(=O)c3ccccc3C2=O)c(=O)n(-c2ccccc2)n1C`, the corrected activity, negative = more killing is -6.57% and the z-score is -2.47.

In the case of `CSc1nnc2c(n1)OC(c1ccc(OCC(=O)O)cc1)Nc1ccccc1-2` (centres undefined), the corrected activity, negative = more killing was -2.58% and the z-score is -0.915.

Consider `Cc1cccc(N2C(=O)c3ccc(NC(=O)c4ccc(Br)cc4)cc3C2=O)c1`, for which the corrected activity, negative = more killing was -3.53% and the z-score is -1.25.

The values above are taken from PubChem BioAssay AID1508625 (Wald Lab, School of Medicine, Case Western Reserve …, 2021).
